# Test results as given in PubChem BioAssay (NCATS).
# Inconclusive results are not listed. Where a call stands in place of a potency, no number is given. Calls of active or inactive are those of the source. Unless noted, calls come from the whole dose curve; as a rule, active = well fitted curve in the direction sought with a large enough effect; inconclusive = small, poorly fitted or top-dose-only effect, or another doubt; inactive = no such curve, though single readings can be large; an effect the other way counts as inactive or inconclusive.
# Legend:
# [1] = NCATS anti-infectives library activity on HEK293 viability as a counter-qHTS vs the C. elegans viability qHTS (AID 1745854);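 note: HEK293 cells exposed to compounds for 24 hr before the viability read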
# How it was run: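 Cytotoxicity in human HEK293 cells is measured by ATP-dependent CellTiter-Glo luminescence following a 24 hr incubation with titrated library compounds at 37C. Top final concentration is 41.7 uM.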
# [2] = target: Glutathione peroxidase 1 (Homo sapiens) (UniProt P07203); test: Primary qHTS Assay for Inhibitors of Recombinant Selenoprotein Glutathione Peroxidase 1 (GPX1) (AID 1845191); note: nearly all actives have a fitted effect of over 65% in size
# Chain of Glutathione peroxidase 1 (Homo sapiens) (P07203 whole entry, looked up): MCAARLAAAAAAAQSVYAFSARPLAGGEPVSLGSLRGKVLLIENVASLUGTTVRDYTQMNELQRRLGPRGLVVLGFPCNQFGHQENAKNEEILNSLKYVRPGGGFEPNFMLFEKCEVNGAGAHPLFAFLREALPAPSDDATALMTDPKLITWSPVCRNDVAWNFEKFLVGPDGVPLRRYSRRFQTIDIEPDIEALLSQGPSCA
# How it was run: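 GR-coupled assay: compounds preincubated 30 min at room temperature with GPX1, then reaction started with CHP; final 10 nM GPX1, 1 mM GSH, 0.5 mM CHP, 0.5 mM NADPH, 100 nM GR, 0.01% BSA, pH 7.5 Tris buffer. NADPH fluorescence (340/450 nm) read at 0 and 15 min.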
# [3] = target: Catechol O-methyltransferase (Homo sapiens) (UniProt P21964); test: Confirmatory Screen for Target Class Profiling of Small Molecule Inhibitors of Methyltransferases (AID 1745852; calls by dose curve; note: potency is the fitted concentration of half-maximal effect); settings: MTase-Glo luminescence, SAH detection, recombinant enzyme; measured here: COMT max response; stronger effect = lower value
# Chain of Catechol O-methyltransferase (Homo sapiens) (P21964 whole entry, looked up): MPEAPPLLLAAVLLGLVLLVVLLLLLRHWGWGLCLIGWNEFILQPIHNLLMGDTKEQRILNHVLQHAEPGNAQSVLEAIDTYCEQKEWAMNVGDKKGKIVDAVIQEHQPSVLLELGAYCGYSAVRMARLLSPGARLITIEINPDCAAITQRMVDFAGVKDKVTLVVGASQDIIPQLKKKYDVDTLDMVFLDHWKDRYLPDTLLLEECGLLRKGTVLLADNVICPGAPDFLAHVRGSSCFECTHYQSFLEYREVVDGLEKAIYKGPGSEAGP
# [4] = target: Guanidinoacetate N-methyltransferase (Homo sapiens) (UniProt Q14353); test: as above; settings: MTase-Glo luminescence, SAH detection, recombinant enzyme; activity change, negative = inhibition: at 57.3 µM (top of the series)
# [5] = target: Nicotinamide N-methyltransferase (Homo sapiens) (UniProt P40261); test: as above; settings: MTase-Glo luminescence, SAH detection, recombinant enzyme; measured here: NNMT max response; stronger effect = lower value
# Chain of Nicotinamide N-methyltransferase (Homo sapiens) (P40261 whole entry, looked up): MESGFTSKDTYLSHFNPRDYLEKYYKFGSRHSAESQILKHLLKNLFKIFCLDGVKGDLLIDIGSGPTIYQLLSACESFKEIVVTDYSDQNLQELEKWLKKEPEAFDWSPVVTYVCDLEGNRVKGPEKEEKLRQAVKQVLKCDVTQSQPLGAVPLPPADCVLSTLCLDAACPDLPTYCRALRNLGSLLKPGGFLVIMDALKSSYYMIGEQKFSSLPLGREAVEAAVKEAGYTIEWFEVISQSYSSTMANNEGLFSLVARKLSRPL
# [6] = target: Phenylethanolamine N-methyltransferase (Homo sapiens) (UniProt P11086); test: as above; settings: MTase-Glo luminescence, SAH detection, recombinant enzyme; measured here: PNMT max response; stronger effect = lower value
# Chain of Phenylethanolamine N-methyltransferase (Homo sapiens) (P11086 whole entry, looked up): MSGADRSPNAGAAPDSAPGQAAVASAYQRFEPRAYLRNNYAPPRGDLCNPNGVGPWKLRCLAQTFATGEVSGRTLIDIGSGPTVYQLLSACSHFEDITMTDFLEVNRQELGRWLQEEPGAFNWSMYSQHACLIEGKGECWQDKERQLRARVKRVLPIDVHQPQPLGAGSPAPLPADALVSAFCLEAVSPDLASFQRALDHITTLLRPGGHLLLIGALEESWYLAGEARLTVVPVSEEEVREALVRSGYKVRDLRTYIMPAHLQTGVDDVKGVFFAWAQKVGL
# [7] = target: Phospholipid hydroperoxide glutathione peroxidase GPX4 (Homo sapiens) (UniProt P36969); test: Primary qHTS Assay for Inhibitors of Recombinant Selenoprotein Glutathione Peroxidase 4 (GPX4) (AID 1845192); note: nearly all actives have a fitted effect of over 65% in size; note: potency is the fitted concentration of half-maximal effect
# Chain of Phospholipid hydroperoxide glutathione peroxidase GPX4 (Homo sapiens) (P36969 whole entry, looked up): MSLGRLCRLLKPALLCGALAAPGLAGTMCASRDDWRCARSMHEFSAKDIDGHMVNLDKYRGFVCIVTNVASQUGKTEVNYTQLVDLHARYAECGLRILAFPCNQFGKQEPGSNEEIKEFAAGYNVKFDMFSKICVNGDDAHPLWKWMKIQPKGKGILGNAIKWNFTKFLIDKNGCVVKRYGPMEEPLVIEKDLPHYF
# How it was run: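 GR-coupled assay: recombinant GPX4 preincubated 30 min with compound at room temperature; final 200 nM GPX4, 1 mM GSH, 0.5 mM cumene hydroperoxide, 0.5 mM NADPH, 100 nM GR, 0.01% BSA, pH 7.5 Tris. NADPH fluorescence (340/450 nm) read at 0 and 15 min.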
# [8] = target: Luciferin 4-monooxygenase (Photinus pyralis) (UniProt P08659); test: Primary firefly luciferase (FLuc) qHTS assay for identification of artifact compounds. (AID 1845220); note: nearly all actives have a fitted effect of over 60% in size
# How it was run: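 D-luciferin and ATP (10 uM each, final) in Tris acetate buffer pH 7.6 were incubated with compounds for 15 min at room temperature. The reaction was started with 10 nM Photinus pyralis luciferase and luminescence read after 5 min. Percent inhibition was fitted to a 4-parameter Hill equation.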
# [9] = target: Rap guanine nucleotide exchange factor 3 (Homo sapiens) (UniProt O95398); test: Confirmatory qHTS for agonist of cAMP-regulated guanine nucleotide exchange factor 3 (EPAC1) (AID 1645881);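 note: EPAC1 catalysed release of BODIPY-GDP from Rap1B seen as fluorescence loss; nearly all actives have a fitted effect of over 75% in size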
# Chain of Rap guanine nucleotide exchange factor 3 (Homo sapiens) (O95398 whole entry, looked up): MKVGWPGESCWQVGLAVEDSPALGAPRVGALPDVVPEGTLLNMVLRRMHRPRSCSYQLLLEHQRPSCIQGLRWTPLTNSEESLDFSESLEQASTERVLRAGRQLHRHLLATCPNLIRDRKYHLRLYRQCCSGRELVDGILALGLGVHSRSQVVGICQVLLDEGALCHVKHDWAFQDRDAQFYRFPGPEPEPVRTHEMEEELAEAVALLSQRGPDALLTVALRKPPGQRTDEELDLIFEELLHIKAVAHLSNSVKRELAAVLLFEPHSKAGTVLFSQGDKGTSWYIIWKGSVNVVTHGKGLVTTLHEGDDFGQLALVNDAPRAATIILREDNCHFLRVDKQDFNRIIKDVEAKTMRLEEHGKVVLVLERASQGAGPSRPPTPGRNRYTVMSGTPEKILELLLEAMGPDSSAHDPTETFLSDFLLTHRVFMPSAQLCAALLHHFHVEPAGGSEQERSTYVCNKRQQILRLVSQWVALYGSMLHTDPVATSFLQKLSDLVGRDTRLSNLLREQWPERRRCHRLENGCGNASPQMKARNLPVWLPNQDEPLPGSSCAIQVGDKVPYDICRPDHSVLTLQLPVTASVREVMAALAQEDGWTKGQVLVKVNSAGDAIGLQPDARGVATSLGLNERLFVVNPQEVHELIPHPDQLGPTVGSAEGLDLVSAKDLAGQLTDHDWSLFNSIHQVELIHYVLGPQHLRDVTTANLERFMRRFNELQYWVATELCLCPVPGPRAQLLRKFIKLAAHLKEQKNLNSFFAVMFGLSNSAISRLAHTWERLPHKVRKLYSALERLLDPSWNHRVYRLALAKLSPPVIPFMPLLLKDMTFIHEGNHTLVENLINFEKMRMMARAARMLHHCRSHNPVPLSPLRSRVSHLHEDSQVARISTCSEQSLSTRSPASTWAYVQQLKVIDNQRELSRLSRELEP
# [10] = target: Rap guanine nucleotide exchange factor 4 (Homo sapiens) (UniProt Q8WZA2); test: Confirmatory qHTS for agonist of cAMP-regulated guanine nucleotide exchange factor 4 (EPAC2) (AID 1645884);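 note: nucleotide exchange releases bodipy-GDP from Rap1 and this lowers its fluorescence; nearly all actives have a fitted effect of over 65% in size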
# Chain of Rap guanine nucleotide exchange factor 4 (Homo sapiens) (Q8WZA2 whole entry, looked up): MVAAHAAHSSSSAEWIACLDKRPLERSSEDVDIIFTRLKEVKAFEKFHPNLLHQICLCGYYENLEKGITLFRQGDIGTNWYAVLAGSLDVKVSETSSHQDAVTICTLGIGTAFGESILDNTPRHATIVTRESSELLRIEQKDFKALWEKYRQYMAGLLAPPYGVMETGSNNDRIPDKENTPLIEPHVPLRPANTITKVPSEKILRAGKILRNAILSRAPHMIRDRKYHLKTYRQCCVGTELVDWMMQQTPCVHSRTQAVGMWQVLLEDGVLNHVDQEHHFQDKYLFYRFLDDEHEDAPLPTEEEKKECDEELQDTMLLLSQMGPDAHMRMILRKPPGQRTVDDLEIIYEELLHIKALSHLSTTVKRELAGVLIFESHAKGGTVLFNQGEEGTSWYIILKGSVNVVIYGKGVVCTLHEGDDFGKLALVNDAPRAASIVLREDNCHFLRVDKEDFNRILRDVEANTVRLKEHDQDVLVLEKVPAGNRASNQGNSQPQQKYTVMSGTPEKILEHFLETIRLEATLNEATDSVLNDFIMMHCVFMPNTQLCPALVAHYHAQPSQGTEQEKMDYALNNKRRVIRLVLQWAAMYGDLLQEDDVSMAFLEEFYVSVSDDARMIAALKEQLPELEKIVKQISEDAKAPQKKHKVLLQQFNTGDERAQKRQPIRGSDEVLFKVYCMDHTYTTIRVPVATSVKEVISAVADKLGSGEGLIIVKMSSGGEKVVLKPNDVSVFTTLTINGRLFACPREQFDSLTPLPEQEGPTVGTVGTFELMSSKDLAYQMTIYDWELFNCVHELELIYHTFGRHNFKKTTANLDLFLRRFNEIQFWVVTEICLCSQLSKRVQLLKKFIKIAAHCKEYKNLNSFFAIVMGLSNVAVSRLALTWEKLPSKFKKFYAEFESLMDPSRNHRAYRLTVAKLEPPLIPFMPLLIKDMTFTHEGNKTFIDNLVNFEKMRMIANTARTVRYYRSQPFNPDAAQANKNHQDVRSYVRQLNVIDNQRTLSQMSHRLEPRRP
# [11] = target: Rap guanine nucleotide exchange factor 4 (Homo sapiens) (UniProt Q8WZA2); test: Confirmatory qHTS for antagonist of cAMP-regulated guanine nucleotide exchange factor 4 (EPAC2) (AID 1645885); note: nearly all actives have a fitted effect of over 25% in size; note: potency is the fitted concentration of half-maximal effect
# [12] = target: Rap guanine nucleotide exchange factor 3 (Homo sapiens) (UniProt O95398); test: Counterscreen qHTS for antagonist of cAMP-regulated guanine nucleotide exchange factor 3 (EPAC1) (AID 1645888);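 note: fluorescence loss as bound BODIPY-GDP is released from Rap1B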
# How it was run: (§1)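 Rap1B–BODIPY-GDP (250 nM) with 50 uM GDP; compounds pin-transferred to 9.74 nM–152 uM final (activator) or from 7.32 nM upwards (inhibitor). Fluorescence Ex/Em 480/540 nm read at 5 and 30 min, then after adding cAMP or buffer, at room temperature.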
# [13] = target: Rap guanine nucleotide exchange factor 3 (Homo sapiens) (UniProt O95398); test: Counterscreen qHTS for agonist of cAMP-regulated guanine nucleotide exchange factor 3 (EPAC1) (AID 1645889); note: nearly all actives have a fitted effect of over 40% in size
# How it was run: as §1
# [14] = Viability counterscreen for agonist of constitutive androstane receptor (CAR) against the NCATS DSHEA and TCM libraries (AID 1794838);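 note: cells exposed to compound for 24 h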
# How it was run: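 Multiplexed counterscreen: after 24 h compound exposure with 0.75 uM PK11195, HepG2-CYP2B6-hCAR viability was quantified fluorimetrically (CellTiter-Fluor, 405/540 nm) prior to the ONE-Glo luciferase read.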
# [15] = HepG2 viability counterscreen (readout 2: ATP content) against the NCATS DSHEA and TCM libraries (AID 1794840);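 note: HepG2 cells exposed to substances for about 24 h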
# How it was run: (§2)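 After HepG2 cells attach for ~4 h, substances are added and incubated ~24 h at 37C, 5% CO2. GF-AFC fluorescence then CellTiter-Glo luminescence give protease and ATP readouts.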
# [16] = HepG2 viability counterscreen (readout 1: protease activity) against the NCATS DSHEA and TCM libraries (AID 1794841);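 note: cells exposed to compounds for about 24 h before the protease read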
# How it was run: as §2
# [17] = NCATS anti-infectives library activity on the primary C. elegans qHTS viability assay (AID 1745855; calls by dose curve; note: potency is the fitted concentration of half-maximal effect)
# How it was run: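 Viability is taken from GFP fluorescence of PE254-GFP-FLuc C. elegans imaged by laser cytometry over 7 days. Ten L1 worms per well grow at 21 °C on TOP10 E. coli capsules with titrated compound; levamisole marks toxicity.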
# [18] = Viability counterscreen for antagonist of constitutive androstane receptor (CAR) against the NCATS DSHEA and TCM libraries (AID 1794837);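 note: compound exposure lasted 24 h before viability reading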
# How it was run: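 Counterscreen performed in a 1536-well qHTS format using HepG2-CYP2B6-hCAR cells; samples titrated in the presence of 48 uM CITCO, with viability measured fluorometrically (405/540 nm) after 24 h.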
# [19] = target: Nuclear receptor subfamily 1 group I member 3 (Homo sapiens) (UniProt Q14994); test: Primary qHTS for agonist of constitutive androstane receptor (CAR) against the NCATS DSHEA and TCM libraries (AID 1794839);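 note: HepG2 cells expressing human CAR with a CYP2B6 reporter plus PK11195 antagonist; luciferase reporter luminescence read with ONE-Glo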
# Chain of Nuclear receptor subfamily 1 group I member 3 (Homo sapiens) (Q14994 whole entry, looked up): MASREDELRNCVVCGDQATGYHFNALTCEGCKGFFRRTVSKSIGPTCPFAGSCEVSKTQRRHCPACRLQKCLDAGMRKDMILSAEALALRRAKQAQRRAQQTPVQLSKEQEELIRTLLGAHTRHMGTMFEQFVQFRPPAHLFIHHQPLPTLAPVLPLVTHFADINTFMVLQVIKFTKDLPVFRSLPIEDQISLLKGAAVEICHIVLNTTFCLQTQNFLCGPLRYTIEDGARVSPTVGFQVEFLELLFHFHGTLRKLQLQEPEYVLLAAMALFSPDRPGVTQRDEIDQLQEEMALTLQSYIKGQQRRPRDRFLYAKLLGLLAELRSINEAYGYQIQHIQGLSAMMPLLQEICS
# How it was run: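 Concentration–response screen in HepG2-CYP2B6-hCAR cells under 0.75 µM PK11195; 24 h exposure; luminescent reporter signal with multiplexed fluorescent viability.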
# [20] = target: Metallo-beta-lactamase type 2 (Klebsiella pneumoniae) (UniProt C7C422); test: qHTS to identify inhibitors of the New Delhi Metallo-beta-lactamase (NDM): assay validation screen against the NCATS LOPAC Collection (AID 1794843)
# Chain of Metallo-beta-lactamase type 2 (Klebsiella pneumoniae) (C7C422 whole entry, looked up): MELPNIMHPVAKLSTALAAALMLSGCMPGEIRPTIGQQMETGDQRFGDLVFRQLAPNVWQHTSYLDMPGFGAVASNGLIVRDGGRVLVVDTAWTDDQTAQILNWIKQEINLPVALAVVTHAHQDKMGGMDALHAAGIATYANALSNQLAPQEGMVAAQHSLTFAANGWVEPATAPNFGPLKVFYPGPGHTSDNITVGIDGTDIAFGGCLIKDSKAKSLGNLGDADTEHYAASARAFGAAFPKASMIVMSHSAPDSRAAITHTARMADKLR
# How it was run: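 Absorbance at 485 nm from nitrocefin turnover (50 uM solution added), read at plateau, gives the read-out. Compounds in DMSO were incubated first with 2 nM final NDM-1 in pH 7.0 HEPES buffer containing 1 uM ZnSO4 and 0.01% Tween20.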
smiles,measurement,setting,value
CC(C)CN(C[C@@H](O)[C@H](Cc1ccccc1)NC(=O)O[C@H]1CO[C@H]2OCC[C@H]21)S(=O)(=O)c1ccc(N)cc1,outcome,[1],inactive
same,Potency,[2],inactive
Nc1ncnc2c1c(-c1cccc(OCc3ccccc3)c1)cn2C1CC(CN2CCC2)C1 (configuration not stated),activity,[3],-26%
same,Potency,[4],30.4 µM (active)
same,activity,[5],-29.1%
same,activity,[6],-91.7%
same,Potency,[2],inactive
same,Potency,[7],inactive
same,Potency,[8],inactive
C[C@@H](O[C@H]1OCCN(Cc2n[nH]c(=O)[nH]2)[C@@H]1c1ccc(F)cc1)c1cc(C(F)(F)F)cc(C(F)(F)F)c1,Potency,[9],inactive
same,Potency,[10],inactive
same,Potency,[11],22.1 µM (active)
same,Potency,[2],inactive
same,Potency,[7],inactive
O=C(O)c1nc(=O)[nH]c(=O)[nH]1,outcome,[1],inactive
same,Potency,[2],inactive
Cc1ccc2c(=O)c3cccc(CC(=O)O)c3oc2c1C,outcome,[1],inactive
same,Potency,[2],inactive
same,Potency,[7],inactive
CC1(COc2ccc3c(c2)ncn3-c2ccc3cccc(N4CCC(N)CC4)c3n2)COC1,activity,[3],-30.2%
same,Potency,[4],42.9 µM (active)
same,activity,[5],-29.9%
same,activity,[6],-30.6%
same,Potency,[2],inactive
same,Potency,[7],inactive
same,Potency,[8],inactive
O=c1cc(-c2ccc(O)c(O)c2)oc2cc(O)cc(O)c12,Potency,[9],inactive
same,Potency,[10],inactive
same,Potency,[11],inactive
same,outcome,[12],inactive
same,outcome,[13],inactive
same,Potency,[14],inactive
same,outcome,[15],inactive
same,outcome,[16],inactive
same,Potency,[2],inactive
CNC1CCC(N(Cc2cccc(-c3ccncc3)c2)C(=O)c2sc3ccccc3c2Cl)CC1 (configuration not stated),activity,[3],-14.8%
same,"activity change, negative = inhibition",[4],-1.13%
same,activity,[5],-65.2%
same,activity,[6],-20.3%
same,Potency,[2],inactive
same,Potency,[8],inactive
CC(C)[C@H](O)C(=O)N[C@@H](C)C(=O)N[C@@H]1C(=O)N(C)CCc2ccccc21,outcome,[1],inactive
same,Potency,[2],inactive
same,Potency,[7],inactive
Cc1ccc(S(=O)(=O)OCC(=O)Nc2ccc(C(=O)O)c(O)c2)cc1,outcome,[1],inactive
same,Potency,[17],12.9 µM (active)
Cc1cn([C@@H]2C[C@@H](O)[C@H](CO)O2)c(=O)[nH]c1=O,outcome,[1],inactive
same,Potency,[2],inactive
same,Potency,[7],inactive
Cc1ccccc1-n1c(Cn2nc(-c3cccc(O)c3)c3c(N)ncnc32)nc2cccc(C)c2c1=O,activity,[3],-10.8%
same,"activity change, negative = inhibition",[4],0%
same,activity,[5],-28.8%
same,activity,[6],1.94%
same,Potency,[2],inactive
same,Potency,[7],inactive
same,Potency,[8],inactive
CC(=O)Nc1cccc(-n2c(=O)n(C3CC3)c(=O)c3c(Nc4ccc(I)cc4F)n(C)c(=O)c(C)c32)c1,Potency,[17],2.3 µM (active)
OC[C@H]1O[C@@H](OCCc2ccc(O)cc2)[C@H](O)[C@@H](O)[C@H]1O,outcome,[18],inactive
same,Potency,[14],inactive
same,outcome,[19],inactive
CC(C)(CO)[C@@H](O)C(=O)NCCC(=O)O,outcome,[15],inactive
same,outcome,[16],inactive
C=CCc1cccc(C=NNC(=O)CN2CCN(Cc3ccccc3)CC2)c1O,outcome,[20],inactive
COc1ccc(CCN(C)CCCOc2ccc(S(=O)(=O)c3[nH]c4ccccc4c3C(C)C)cc2)cc1OC,Potency,[2],inactive
same,Potency,[7],inactive
O=C(O)c1ccc(O)c2ncc(N3CCOCC3)cc12,Potency,[2],inactive
same,Potency,[7],inactive
CC(C)C[C@@H](N)[C@H](O)C(=O)N[C@H](C(=O)N[C@H](C(=O)N[C@@H](CC(=O)O)C(=O)O)C(C)C)C(C)C,Potency,[2],inactive
same,Potency,[7],inactive
CCCCC[C@H](O)C=C[C@H]1[C@H](O)CC(=O)[C@H]1CC=CCCCC(=O)O,Potency,[2],inactive
same,Potency,[7],inactive
CN1C(=O)C[C@H](C(=O)N[C@@H](Cc2cnc[nH]2)C(=O)N2CCC[C@@H]2C(N)=O)NC1=O,Potency,[2],inactive
same,Potency,[7],inactive
CCCCCCCCCCCCCCCC(=O)O[C@H]1[C@@H](O)[C@@H](O)[C@@H]([C@H](NC(=O)[C@@H]2C[C@@H](CCC)CN2C)[C@H](C)Cl)O[C@@H]1SC,Potency,[2],inactive
same,Potency,[7],inactive
COc1cc(F)c(C(C)C)cc1-c1ccc(C(F)(F)F)cc1CN1C(=O)O[C@H](c2cc(C(F)(F)F)cc(C(F)(F)F)c2)[C@@H]1C,Potency,[2],inactive
same,Potency,[7],inactive
C[C@@H]1C[C@H]2[C@@H]3CCC4=CC(=O)C=C[C@]4(C)[C@@]3(F)[C@@H](O)C[C@]2(C)[C@@]1(O)C(=O)CO,Potency,[2],inactive
same,Potency,[7],inactive
CCc1cc(-c2n[nH]c(C)c2-c2ccc3c(c2)OCCO3)c(O)cc1O,Potency,[2],inactive
same,Potency,[7],inactive
CCCC1OC2C[C@@H]3[C@H]4CCC5=CC(=O)C=C[C@]5(C)[C@H]4C(O)C[C@]3(C)[C@]2(C(=O)CO)O1 (some centres not stated),Potency,[2],inactive
same,Potency,[7],inactive
CO[C@@H]1C(N(C)C(=O)c2ccccc2)C[C@H]2O[C@]1(C)n1c3ccccc3c3c4c(c5c6ccccc6n2c5c31)C(=O)NC4=O (some centres not stated),Potency,[2],inactive
same,Potency,[7],18 µM (active)
CN(C)N=Nc1nc[nH]c1C(N)=O,Potency,[2],inactive
same,Potency,[7],inactive
CCOC(=O)[C@@H](N)CCC(=O)N[C@@H](CSCc1ccccc1)C(=O)N[C@@H](C(=O)OCC)c1ccccc1,Potency,[2],inactive
same,Potency,[7],inactive
C[C@]12CC[C@@H]3c4ccc(O)cc4CC[C@H]3[C@H]1[C@@H](O)[C@@H](O)[C@H]2O,Potency,[2],inactive
same,Potency,[7],inactive
C[C@@H](O)[C@H]1C(=O)N2C(C(=O)OCOC(=O)C(C)(C)C)=C(SC3CN(C4=NCCS4)C3)[C@H](C)[C@H]12,Potency,[2],inactive
same,Potency,[7],inactive
CSc1cccc(Nc2ncc3cc(-c4c(Cl)cccc4Cl)c(=O)n(C)c3n2)c1,Potency,[2],inactive
same,Potency,[7],inactive
CCOC(=O)N1c2ccc(C(F)(F)F)cc2[C@@H](N(Cc2cc(C(F)(F)F)cc(C(F)(F)F)c2)C(=O)OC)C[C@H]1CC,Potency,[2],inactive
same,Potency,[7],inactive
NCC1CCC(C(=O)O)CC1 (configuration not stated),Potency,[2],inactive
same,Potency,[7],inactive
O=[N+]([O-])c1ccc(Nc2ccccc2-c2ccccc2)c2nonc12,Potency,[2],inactive
same,Potency,[7],inactive
O=C(O)C1=CC(O)C(O)[C@H](O)C1 (some centres not stated),Potency,[2],inactive
same,Potency,[7],inactive
Cc1ccc(S(=O)(=O)Nc2nc3ccccc3nc2Nc2ccc3nsnc3c2)cc1,Potency,[2],inactive
same,Potency,[7],inactive
CC(=O)NCCC(=O)N[C@@H](CCC(N)=O)C(=O)N[C@@H](CO)C(=O)N[C@@H](CCC(N)=O)C(=O)N[C@@H](CCC(N)=O)C(=O)N[C@H](C(=O)N[C@@H](Cc1ccccc1)C(=O)N[C@]1(C)CCCCCCC=CCCC[C@@](C)(C(=O)N[C@@H](CCC(N)=O)C(=O)N[C@@H](CC(N)=O)C(N)=O)NC(=O)[C@H](CC(C)C)NC(=O)[C@H](CC(C)C)NC(=O)[C@@H](CCCNC(=N)N)NC(=O)[C@H](Cc2c[nH]c3ccccc23)NC(=O)[C@H](CC(C)C)NC(=O)[C@H](CC(N)=O)NC1=O)[C@H](C)O,Potency,[2],inactive
same,Potency,[7],inactive
